Results reported in PubChem BioAssay AID504339 (National Center for Advancing Translational Sciences (NCATS), 2011).
The campaign covered roughly 390,000 compounds. About 17,000 (4.4%) were called active. About 8% were inconclusive and are not listed. This excerpt belongs to a sample that is enriched for actives. A number with no mark means an inactive call. Calls come from the whole dose curve; as a rule, active = well fitted inhibition curve with a large enough effect; inconclusive = small, poorly fitted or top-dose-only effect; inactive = no such curve, though single readings can be large or run the other way.

Target: Lysine-specific demethylase 4A (Homo sapiens) (UniProt O75164)
Sequence (O75164 whole entry, looked up, the tested form may be a part): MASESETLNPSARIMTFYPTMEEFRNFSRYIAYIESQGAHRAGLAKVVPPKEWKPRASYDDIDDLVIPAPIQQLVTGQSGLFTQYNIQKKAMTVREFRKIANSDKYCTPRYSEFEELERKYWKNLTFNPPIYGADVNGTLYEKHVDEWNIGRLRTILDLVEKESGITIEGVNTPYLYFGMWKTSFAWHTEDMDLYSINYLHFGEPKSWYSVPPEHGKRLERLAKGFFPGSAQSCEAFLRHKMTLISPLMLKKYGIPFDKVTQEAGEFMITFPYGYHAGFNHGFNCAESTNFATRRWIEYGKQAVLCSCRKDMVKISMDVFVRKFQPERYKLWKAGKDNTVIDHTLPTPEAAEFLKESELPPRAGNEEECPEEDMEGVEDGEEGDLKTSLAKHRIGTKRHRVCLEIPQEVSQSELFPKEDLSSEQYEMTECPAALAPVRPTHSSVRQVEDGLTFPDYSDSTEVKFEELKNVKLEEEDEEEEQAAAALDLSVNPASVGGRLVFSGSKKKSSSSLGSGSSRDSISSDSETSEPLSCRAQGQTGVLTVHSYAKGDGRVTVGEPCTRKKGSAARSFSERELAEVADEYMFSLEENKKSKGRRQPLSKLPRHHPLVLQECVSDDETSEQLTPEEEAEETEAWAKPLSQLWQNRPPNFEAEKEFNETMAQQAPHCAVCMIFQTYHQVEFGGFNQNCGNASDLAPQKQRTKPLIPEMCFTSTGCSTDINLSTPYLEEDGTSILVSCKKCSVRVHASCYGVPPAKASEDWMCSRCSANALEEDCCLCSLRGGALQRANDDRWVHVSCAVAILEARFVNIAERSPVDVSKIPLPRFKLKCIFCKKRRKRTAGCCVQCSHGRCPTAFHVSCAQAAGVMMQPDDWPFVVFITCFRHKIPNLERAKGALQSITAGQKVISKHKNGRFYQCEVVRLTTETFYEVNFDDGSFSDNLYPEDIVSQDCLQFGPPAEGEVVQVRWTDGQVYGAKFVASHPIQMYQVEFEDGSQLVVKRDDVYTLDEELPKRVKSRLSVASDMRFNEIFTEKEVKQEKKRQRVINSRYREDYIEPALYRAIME
Assay: qHTS Assay for Inhibitors of JMJD2A-Tudor Domain; note: nearly all actives have a fitted effect of over 50% in size
Conditions: AlphaScreen JMJD2A-Tudor / H3K4me3 peptide binding; series mostly up to 114 µM; activity change, negative = inhibition: at the top concentration
% is set by controls: 0 for no effect and ±100 for the full control effect; potency is the fitted concentration of half-maximal effect.

Row | SMILES | activity change, negative = inhibition | Potency
1 | COc1cc(NC(=O)Cn2c(=O)n(Cc3ccco3)c(=O)c3oc4ccccc4c32)cc(OC)c1 | -12.1% | 
2 | O=S(=O)(NCC(c1ccccc1)N1CCc2ccccc21)c1ccccc1 (stereo not given) |  | 22.4 µM (active)
3 | COc1ccccc1-n1cnc2cc(NS(=O)(=O)c3ccccc3)ccc21 | -24.5% | 
4 | COc1ccc(N2CCN(c3cc(C)nc4nncn34)CC2)cc1 | -23.3% | 
5 | CN(C)[C@@H]1C(=O)C(C(N)=O)=C(O)[C@@]2(O)C(=O)C3=C(O)c4c(O)ccc(Cl)c4[C@@H](O)[C@H]3C[C@@H]12 |  | 25.1 µM (active)
6 | Cc1cc(C)c2c(-c3ccc(F)cc3)c(C#N)c(=O)n(C)c2n1 | -9.54% | 
7 | Cc1cccc(N2CCN(C(=O)c3ccc(Nc4nc5ccccc5n5nnnc45)cc3)CC2)c1C | -9.59% | 
8 | COc1ccccc1Nc1cc(C(=O)NCCCN(C)C2CCCCC2)c2ccccc2n1 | -23.3% | 
9 | Cc1cccc(N2CCN(C(c3ccccc3)c3nnnn3CC3CCCO3)CC2)c1C (stereo not given) | -8.9% [at 11.4 µM] | 
10 | COC(=O)C1=C(C)NC2=C(C(=O)c3ccccc32)C1c1ccc(-c2ccc(C(=O)O)cc2)o1 (stereo not given) | -17.6% [at 11.4 µM] | 
11 | CC1CCN(C(=O)Cn2c(=O)n(-c3ccc(Cl)cc3)c(=O)c3c4c(sc32)CCC4)CC1 | -8.53% | 
12 | CN1C(=O)/C(=C/c2ccco2)SC1=Nc1cccc(C(=O)O)c1 |  | 79.4 µM (active)
13 | CC1CN(C(=O)N2CCC(C(=O)NCc3ccco3)CC2)c2cc(Cl)ccc2O1 (stereo not given) | -20.1% | 
14 | O=C(COc1ccccc1)OCc1cc(=O)n2nc(-c3cccs3)sc2n1 | -35% | 
15 | CSc1ncccc1C(=O)Nc1ccc(C)cn1 | -6.9% | 
16 | FC(F)(F)c1cc(Nc2nc3ccccc3c3nncn23)ccc1Cl | -8.56% | 
17 | COc1cccc(Cn2c(SCc3ccc(C(=O)N4CCC(C)CC4)cc3)nc3ccncc32)c1 |  | 5.62 µM (active)
18 | COc1ccc2[nH]cc(CCN3C(=O)c4ccc(C(=O)O)cc4C3=O)c2c1 | -10.6% | 
19 | Cn1ccc2cc(S(=O)(=O)N3CCCC(C(=O)NCc4ccccc4F)C3)ccc21 (stereo not given) | -11.2% | 
20 | O=C(CNC(=O)c1ccc(Cl)cc1Cl)OC(C(=O)Nc1cc(C(F)(F)F)ccc1Cl)c1ccccc1 (stereo not given) | -11% | 
21 | COc1ccc(/C=C2\CCc3ccccc3C2=O)c(OC)c1OC | 7.75% | 
22 | COc1cc(OC)cc(-c2c(-c3ccc(F)cc3)c3cc(-c4ccc5cc[nH]c5c4)ccc3n2C)c1 | -22.9% | 
23 | O=C1CC(c2ccccc2)CC2=C1C(c1ccco1)n1nc(C(F)(F)F)nc1N2 (stereo not given) | -27.7% | 
24 | CCc1ccccc1OCCSc1nc(-c2cccs2)nc2cc(=O)[nH]n12 | -14.3% | 
25 | Cc1ccc(CSc2oc(-c3cccs3)nc2S(=O)(=O)c2ccc(C)cc2)cc1 | -1.37% | 

Row | SMILES | activity change, negative = inhibition | Potency
26 | Cn1c(SCc2ccc(F)cc2)nnc1-c1ccncc1 | -2.9% | 
27 | CCCCOC(=O)/C(C#N)=C/c1ccc(-c2cccc(C(F)(F)F)c2)o1 | -25.2% | 
28 | O=C(CSc1ncc(S(=O)(=O)c2ccc(Br)cc2)c(=O)[nH]1)Nc1ccc2c(c1)OCCO2 | -23.6% | 
29 | Cc1cc(C)nc(N/N=C/c2c(CO)cnc(C)c2O)n1 |  | 89.1 µM (active)
30 | O=[N+]([O-])c1ccccc1/C=C/CN1CCC(O)CC1 |  | 8.91 µM (active)
31 | Cc1cnc(NC(=O)c2ccccn2)s1 |  | 56.2 µM (active)
32 | Oc1ccc(CN2CCN(c3ncccn3)CC2)cc1 |  | 50.1 µM (active)
33 | Cc1ccc(Cl)cc1NC(=O)CSc1nc2ccccc2nc1Cc1ccccc1 | -0.649% | 
34 | CCOC(=O)c1cccc(NC(=O)c2ccc(F)cc2F)c1 | -3.6% | 
35 | CCCNC(=O)C(CC)n1nc(CC)n2c(cc3oc(C)cc32)c1=O (stereo not given) | -4% | 
36 | Cc1cc(NS(=O)(=O)c2ccc3oc(=O)c4ncn(C)c4c3c2)ccc1Br | 4.17% | 
37 | COc1cc(C(=O)CCc2ccc3c(c2)OCO3)cc(OC)c1OC | -1.38% | 
38 | COc1ccc(-c2cc(C(=O)N(C)CC(=O)Nc3ccccc3Cl)c3ccccc3n2)cc1OC | 5.52% | 
39 | Cc1c(NC(=S)Nc2ccccc2)c(=O)n(-c2ccccc2)n1C | 6.69% | 
40 | Cc1ccc2nc(COc3cccc(NC(=O)Nc4ccc(C)c(Cl)c4)c3)cc(=O)n2c1 | -19.2% | 
41 | CSC1=N/C(=C\C=C\c2cccs2)C(=O)S1 |  | 12.6 µM (active)
42 | COc1cccc(CNC(=O)CSc2c3c(nc4cc(Cl)ccc24)CCCC3)c1 | 0.331% | 
43 | CCn1c(SCc2cccc(C(=O)O)c2)nnc1-c1ccc(Cl)cc1 | -10.2% | 
44 | CCC(C(=O)Nc1cccc(-c2nc3cccnc3s2)c1C)c1ccccc1 (stereo not given) | -18.5% | 
45 | CCc1ccc(OCCCn2c(CCCNC(=O)C3CCCCC3)nc3ccccc32)cc1 | -13.1% [at 57.1 µM] | 
46 | Cc1ccc(C)c(S(=O)(=O)N2CCN(C(=O)Nc3ccccc3)CC2)c1 | -24% | 
47 | COc1ccc(N2CCN(Cc3ccc(Br)s3)CC2)cc1 |  | 3.55 µM (active)
48 | CCOC(=O)N1CCN(C(=O)C2CCN(Cc3ccc(OC)cc3OC)CC2)CC1 |  | 1 µM (active)
49 | CSc1nnc(SCc2nc3sc(C(=O)O)c(C)c3c(=O)[nH]2)s1 |  | 12.6 µM (active)
50 | CC(=O)c1ccc(NC(=O)C2CCN(S(=O)(=O)c3c(C)noc3/C=C/c3ccc(C)cc3)CC2)cc1 | -16.6% | 

Row | SMILES | activity change, negative = inhibition | Potency
51 | CN(C(=O)CSc1nnc(NC(=O)Nc2ccccc2)s1)c1ccccc1 | -10.4% | 
52 | CCOc1ccccc1C(=O)Nc1ccc(S(=O)(=O)N2CCCCC2c2cccnc2)cc1 (stereo not given) | -15.2% | 
53 | COc1ccc(N(C)C(=O)C2CCN(S(=O)(=O)c3cc(Br)cc4c3N(C(C)=O)CC4)CC2)cc1 | -15% | 
54 | Cc1ccc2c(c1)C1CN(C)CCC1N2S(=O)(=O)c1cccc(F)c1 (stereo not given) | -12.8% | 
55 | CC(C)(C)n1nnnc1C(c1ccccc1F)N1CCN(C(=O)c2ccco2)CC1 (stereo not given) | 6.92% | 
56 | COc1ccc(OCC(=O)NNC(=O)C2CCC2)cc1 | 3.76% | 
57 | CCCCc1ccc(NC(=O)NCc2cccnc2)cc1 | 5.32% | 
58 | COc1ccc(CCNC(=O)c2cc(=O)c3c(C)cc(C)cc3o2)cc1OC | -22.9% | 
59 | Cc1ccc2cc(CCNC(=O)c3c(-c4ccccc4Cl)noc3C)c(=O)[nH]c2c1 | -5.52% | 
60 | CC(=O)c1ccc(NC(=O)c2nc3nc(C)cc(C(F)F)n3n2)cc1 | -8.93% | 
61 | Cc1ccc(Cl)cc1NC(=O)CCS(=O)(=O)c1ccc(Br)s1 | -32.1% | 
62 | CCc1ccccc1N1C(=O)CN(S(=O)(=O)CC)CC1(C)C(=O)NC1CCCCC1 (stereo not given) | -4.62% | 
63 | Nc1ccc2nc3c(=O)[nH]c(=S)[nH]c3nc2c1 |  | 2.51 µM (active)
64 | Cc1ccc(S(=O)(=O)N2CCN(c3nc(-n4cnc5ccccc54)nc4ccccc34)CC2)cc1 | -23.4% | 
65 | CCOC(=O)c1ccc(NC(=O)C2CC(=O)Nc3nc4ccccc4n32)cc1 (stereo not given) | -10.3% | 
66 | CCOc1ccccc1C(=O)Nc1ccc2c(c1)N(C)C(=O)c1ccccc1S2 | -15% | 
67 | CCN(CCCNC(=O)Cn1ncc2c([nH]c3ccccc32)c1=O)c1cccc(C)c1 | -24.8% | 
68 | Cc1ccc(C)c(N2CCN(Cc3nnc(-c4ccccc4)o3)CC2)c1 | -4.79% | 
69 | CCC(=O)N1c2ccccc2CC1C(=O)N1CCN(c2cccc(OC)c2)CC1 (stereo not given) | -18.9% | 
70 | CC(=O)N1CCN(CC(=O)Nc2ccc(SC(F)F)cc2)CC1 | -9.59% | 
71 | Cc1cc(NC(=O)C2CCC(CNS(=O)(=O)c3ccc(Br)s3)CC2)ccc1Br (stereo not given) | -1.03% | 
72 | COc1cccc(CC(=O)OCC(=O)NCc2ccc3c(c2)OCO3)c1 | -5.52% | 
73 | COc1ccc(Cc2nnc(SC)[nH]c2=O)cc1 | -2.11% | 
74 | CC[C@H](C)[C@@H](C(=O)N1CCNCC1)n1cc([C@@H](N)Cc2ccc(O)cc2)nn1 | -33.6% | 
75 | CCCC/S(C)=N/S(=O)(=O)c1ccc(C)cc1 (stereo not given) | -1.74% | 

Row | SMILES | activity change, negative = inhibition | Potency
76 | Cc1ccc2oc(=O)c3cnn(CC(=O)N4CCN(c5cccc(Cl)c5)CC4)c3c2c1 | -4.3% | 
77 | Cc1[nH]c2ccccc2c1C(c1ccccc1)c1cccs1 (stereo not given) | -2.63% | 
78 | Clc1ccc(CN2CCCCCC2)cc1Cl |  | 3.98 µM (active)
79 | Cc1nc(Nc2ccc3c(c2)OCCO3)c2nnn(Cc3ccccc3Cl)c2n1 | -26% | 
80 | COc1ccc(NC(=O)CSc2nncc(=O)n2N)cc1OC | -11% | 
81 | CCNC(=S)N1CCN(c2ncccn2)CC1 | -18.4% | 
82 | CCN1CCN(c2ncnc3c2cnn3-c2ccc(C)c(C)c2)CC1 | -21.7% | 
83 | CCCCOc1ccc(CNC(=O)c2ccc3c(c2)N(C)C(=O)C2CCCCN32)cc1 (stereo not given) | -30% | 
84 | O=C(CSc1nccn1Cc1ccc(F)cc1)NCc1ccccc1 | -8.06% | 
85 | CCCN(CCC)CCCNC(=O)Cn1cc2c(n1)-c1c(oc(C(=O)N3CCCC3)c1C)CC2 | -15.8% | 
86 | COC(=O)C1=C(C)N(c2ccc(C)cc2)/C(=C/c2ccc(O)cc2)C1=O | -17.2% | 
87 | N#Cc1nc(COc2ccc(-c3ccccc3)cc2)oc1NCc1cccnc1 |  | 44.7 µM (active)
88 | COCCNC(=S)Nc1cc(S(=O)(=O)N2CCOCC2)ccc1N1CCCCC1 |  | 79.4 µM (active)
89 | CCCCS(=O)(=O)c1oc(-c2cccs2)nc1S(=O)(=O)c1ccccc1 | -4.51% | 
90 | O=C(Cn1cncn1)N/N=C/c1c2ccccc2cc2ccccc12 | 5.2% | 
91 | Brc1nc2ncnc(NCc3ccco3)c2[nH]1 | -4.62% [at 57.1 µM] | 
92 | CCN1CCN(C(c2cccnc2)c2cc(Cl)c3cccnc3c2O)CC1 (stereo not given) |  | 17.8 µM (active)
93 | COc1ccc(C2=Nn3c(nnc3-c3ccccc3O)SC2)cc1 | -17.9% | 
94 | COc1ccc(Cl)cc1NC(=O)Cn1c(=O)c2ccccc2n2nncc12 | -26.8% | 
95 | CC(Cc1cccs1)N(Cc1ccc(Cl)cc1)C(=O)c1ccncc1 (stereo not given) | -4.03% | 
96 | Nc1ccc2c(c1)C(=Cc1cccnc1)c1ccccc1-2 |  | 35.5 µM (active)
97 | CCc1ccc(S(=O)(=O)N/N=C\c2ccc([N+](=O)[O-])o2)cc1 |  | 50.1 µM (active)
98 | COc1ccc(C(=O)N2CCC(c3nc4ccccc4o3)CC2)cc1 | -8.61% | 
99 | CC(=O)Nc1ccc(NC(=O)COc2ccc(S(=O)(=O)NC(C)c3ccccc3)cc2)cc1 (stereo not given) | -12.4% | 
100 | Cc1nnc(N/N=C/c2ccccn2)[nH]c1=O |  | 20 µM (active)
